# Experimental data reported in the supplement of paper PMC11732987, “Enantioselective OTUD7B fragment discovery through chemoproteomics screening and high-throughput optimisation” (Communications Chemistry, 2025).
# A number with no mark means an inactive call.
# Assays:
# Experiment in all cases: log2 ratio of Biotin-Ahx-Ub-VS probe labelling (fragment/DMSO); higher = less target engagement (more negative = stronger competition), active = hit call of the paper (q ≤ 0.05, log2 ratio ≤ -1)
# Settings in all cases: compound concentration: 200 uM; treatment time: 3 h
# USP19 = molecular target: T1, USP19 (UniProt O94966)
# T1 sequence (whole entry): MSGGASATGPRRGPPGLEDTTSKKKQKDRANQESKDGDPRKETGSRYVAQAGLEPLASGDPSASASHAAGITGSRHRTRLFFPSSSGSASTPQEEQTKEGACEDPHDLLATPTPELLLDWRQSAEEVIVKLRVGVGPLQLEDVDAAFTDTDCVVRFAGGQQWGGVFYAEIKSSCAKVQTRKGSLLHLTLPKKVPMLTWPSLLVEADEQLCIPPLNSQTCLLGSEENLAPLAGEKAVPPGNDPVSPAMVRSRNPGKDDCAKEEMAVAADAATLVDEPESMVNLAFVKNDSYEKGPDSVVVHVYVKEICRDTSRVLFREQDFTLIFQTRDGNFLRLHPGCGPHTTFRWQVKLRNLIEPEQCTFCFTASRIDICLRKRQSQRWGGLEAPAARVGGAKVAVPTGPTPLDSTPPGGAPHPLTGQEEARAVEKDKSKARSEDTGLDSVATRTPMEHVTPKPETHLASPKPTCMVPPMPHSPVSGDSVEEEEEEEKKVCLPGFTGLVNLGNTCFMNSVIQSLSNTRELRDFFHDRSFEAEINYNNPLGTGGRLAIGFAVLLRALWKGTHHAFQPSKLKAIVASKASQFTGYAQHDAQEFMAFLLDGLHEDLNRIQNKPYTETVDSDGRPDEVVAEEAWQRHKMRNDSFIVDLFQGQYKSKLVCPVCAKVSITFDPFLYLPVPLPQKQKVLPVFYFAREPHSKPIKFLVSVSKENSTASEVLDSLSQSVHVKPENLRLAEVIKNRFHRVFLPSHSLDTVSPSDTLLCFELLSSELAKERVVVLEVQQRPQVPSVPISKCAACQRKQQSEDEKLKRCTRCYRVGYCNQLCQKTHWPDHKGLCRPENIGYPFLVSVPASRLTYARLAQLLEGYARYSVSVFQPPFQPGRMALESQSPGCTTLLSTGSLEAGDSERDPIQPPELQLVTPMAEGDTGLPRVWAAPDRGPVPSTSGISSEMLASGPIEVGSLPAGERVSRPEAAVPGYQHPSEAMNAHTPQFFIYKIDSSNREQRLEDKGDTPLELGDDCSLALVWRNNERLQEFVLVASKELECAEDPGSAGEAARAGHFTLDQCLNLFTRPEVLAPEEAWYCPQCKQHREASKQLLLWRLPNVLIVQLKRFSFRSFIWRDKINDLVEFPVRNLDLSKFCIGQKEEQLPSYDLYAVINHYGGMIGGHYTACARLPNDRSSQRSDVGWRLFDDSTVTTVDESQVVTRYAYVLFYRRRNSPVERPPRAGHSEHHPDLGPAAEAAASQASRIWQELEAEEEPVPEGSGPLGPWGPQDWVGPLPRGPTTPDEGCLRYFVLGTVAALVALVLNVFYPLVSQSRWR
# Summary of the method: (§1)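 Average log2 ratios of fragment over vehicle were obtained by unpaired t-test from global-median-normalised Spectronaut label-free quantities. Proteins with ≥2 unique peptides were included. HEK293T lysate (495 µg per sample) was treated in triplicate with fragment at 200 µM or vehicle for 3 h, then with Biotin-Ahx-Ub-VS at 0.5 µM final for 1 h, and labelled DUBs were NeutrAvidin-enriched and run by diaPASEF LC-MS/MS.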
# USP22 = molecular target: T2, USP22 (UniProt Q9UPT9)
# T2 sequence (whole entry): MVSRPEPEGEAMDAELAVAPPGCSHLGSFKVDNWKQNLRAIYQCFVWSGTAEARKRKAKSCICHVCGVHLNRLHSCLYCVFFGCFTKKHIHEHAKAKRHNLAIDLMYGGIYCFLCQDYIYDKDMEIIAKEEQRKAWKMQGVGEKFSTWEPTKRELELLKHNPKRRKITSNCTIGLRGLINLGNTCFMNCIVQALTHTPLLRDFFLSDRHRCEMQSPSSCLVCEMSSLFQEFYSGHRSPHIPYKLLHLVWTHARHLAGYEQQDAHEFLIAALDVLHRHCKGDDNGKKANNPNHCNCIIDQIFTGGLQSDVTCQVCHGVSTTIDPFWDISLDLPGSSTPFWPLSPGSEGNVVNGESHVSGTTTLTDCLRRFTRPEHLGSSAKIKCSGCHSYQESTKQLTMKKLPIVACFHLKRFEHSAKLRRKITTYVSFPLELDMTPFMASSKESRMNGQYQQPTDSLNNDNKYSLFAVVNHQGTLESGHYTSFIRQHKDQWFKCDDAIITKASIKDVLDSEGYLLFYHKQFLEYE
# Summary of the method: as §1
# USP24 = USP24 (UniProt Q9UPU5)
# Summary of the method: as §1
# USP25 = molecular target: T3, USP25 (UniProt Q9UHP3)
# T3 sequence (whole entry): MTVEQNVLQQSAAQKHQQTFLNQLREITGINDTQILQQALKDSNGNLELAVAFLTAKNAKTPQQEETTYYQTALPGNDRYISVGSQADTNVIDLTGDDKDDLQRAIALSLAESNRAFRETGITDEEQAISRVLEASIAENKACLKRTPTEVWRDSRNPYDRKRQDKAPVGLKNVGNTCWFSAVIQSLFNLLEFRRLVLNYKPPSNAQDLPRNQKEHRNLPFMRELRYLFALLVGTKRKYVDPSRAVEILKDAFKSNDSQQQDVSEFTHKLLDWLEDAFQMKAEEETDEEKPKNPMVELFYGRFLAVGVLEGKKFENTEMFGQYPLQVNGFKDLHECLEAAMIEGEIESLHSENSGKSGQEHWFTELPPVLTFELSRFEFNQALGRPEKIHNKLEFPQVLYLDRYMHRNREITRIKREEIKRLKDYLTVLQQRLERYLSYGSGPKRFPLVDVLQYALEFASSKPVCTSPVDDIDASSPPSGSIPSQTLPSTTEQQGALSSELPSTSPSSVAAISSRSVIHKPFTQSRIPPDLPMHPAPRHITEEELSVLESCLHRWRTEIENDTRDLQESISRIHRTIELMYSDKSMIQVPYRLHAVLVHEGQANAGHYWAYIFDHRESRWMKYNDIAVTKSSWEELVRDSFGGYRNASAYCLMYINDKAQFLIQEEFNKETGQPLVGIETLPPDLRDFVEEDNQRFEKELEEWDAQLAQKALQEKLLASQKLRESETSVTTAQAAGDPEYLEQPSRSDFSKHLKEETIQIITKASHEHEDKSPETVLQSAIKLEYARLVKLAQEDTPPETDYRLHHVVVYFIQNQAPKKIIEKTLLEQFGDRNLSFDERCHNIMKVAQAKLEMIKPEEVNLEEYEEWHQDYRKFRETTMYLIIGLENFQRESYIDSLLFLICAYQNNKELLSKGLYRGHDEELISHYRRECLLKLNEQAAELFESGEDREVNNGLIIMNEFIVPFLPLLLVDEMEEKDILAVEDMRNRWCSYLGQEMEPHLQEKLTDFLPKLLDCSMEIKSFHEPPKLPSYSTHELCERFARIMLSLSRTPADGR
# Summary of the method: as §1
# USP28 = molecular target: T4, USP28 (UniProt Q96RU2)
# T4 sequence (whole entry): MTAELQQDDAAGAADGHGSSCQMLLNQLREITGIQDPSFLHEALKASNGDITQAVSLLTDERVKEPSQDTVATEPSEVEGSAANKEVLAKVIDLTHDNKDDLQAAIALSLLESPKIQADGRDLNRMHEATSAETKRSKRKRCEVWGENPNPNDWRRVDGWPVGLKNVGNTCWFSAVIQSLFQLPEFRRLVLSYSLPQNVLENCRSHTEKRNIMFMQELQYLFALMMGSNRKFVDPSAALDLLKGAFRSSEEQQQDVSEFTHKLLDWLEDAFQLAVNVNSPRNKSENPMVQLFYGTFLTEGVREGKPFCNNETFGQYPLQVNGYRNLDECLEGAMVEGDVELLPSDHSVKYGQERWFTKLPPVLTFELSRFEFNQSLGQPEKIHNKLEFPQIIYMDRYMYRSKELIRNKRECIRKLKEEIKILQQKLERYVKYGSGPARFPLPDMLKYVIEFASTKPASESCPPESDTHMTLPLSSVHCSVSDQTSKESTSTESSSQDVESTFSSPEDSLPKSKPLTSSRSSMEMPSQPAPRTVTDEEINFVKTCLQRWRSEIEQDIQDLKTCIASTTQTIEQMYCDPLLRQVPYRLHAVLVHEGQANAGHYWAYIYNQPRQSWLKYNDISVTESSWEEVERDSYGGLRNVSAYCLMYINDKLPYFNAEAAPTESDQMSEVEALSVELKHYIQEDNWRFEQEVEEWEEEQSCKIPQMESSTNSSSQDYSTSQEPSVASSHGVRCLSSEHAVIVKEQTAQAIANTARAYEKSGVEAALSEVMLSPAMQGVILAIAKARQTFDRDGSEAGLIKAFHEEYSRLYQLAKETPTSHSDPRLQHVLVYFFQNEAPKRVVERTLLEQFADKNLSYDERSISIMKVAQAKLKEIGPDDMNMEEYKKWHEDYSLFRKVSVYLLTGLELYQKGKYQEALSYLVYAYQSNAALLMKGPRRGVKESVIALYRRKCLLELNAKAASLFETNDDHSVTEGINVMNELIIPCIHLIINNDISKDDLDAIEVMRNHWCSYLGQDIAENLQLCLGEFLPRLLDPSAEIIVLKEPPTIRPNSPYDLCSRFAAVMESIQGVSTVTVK
# Summary of the method: as §1
# USP24, sequence (Q9UPU5 whole entry): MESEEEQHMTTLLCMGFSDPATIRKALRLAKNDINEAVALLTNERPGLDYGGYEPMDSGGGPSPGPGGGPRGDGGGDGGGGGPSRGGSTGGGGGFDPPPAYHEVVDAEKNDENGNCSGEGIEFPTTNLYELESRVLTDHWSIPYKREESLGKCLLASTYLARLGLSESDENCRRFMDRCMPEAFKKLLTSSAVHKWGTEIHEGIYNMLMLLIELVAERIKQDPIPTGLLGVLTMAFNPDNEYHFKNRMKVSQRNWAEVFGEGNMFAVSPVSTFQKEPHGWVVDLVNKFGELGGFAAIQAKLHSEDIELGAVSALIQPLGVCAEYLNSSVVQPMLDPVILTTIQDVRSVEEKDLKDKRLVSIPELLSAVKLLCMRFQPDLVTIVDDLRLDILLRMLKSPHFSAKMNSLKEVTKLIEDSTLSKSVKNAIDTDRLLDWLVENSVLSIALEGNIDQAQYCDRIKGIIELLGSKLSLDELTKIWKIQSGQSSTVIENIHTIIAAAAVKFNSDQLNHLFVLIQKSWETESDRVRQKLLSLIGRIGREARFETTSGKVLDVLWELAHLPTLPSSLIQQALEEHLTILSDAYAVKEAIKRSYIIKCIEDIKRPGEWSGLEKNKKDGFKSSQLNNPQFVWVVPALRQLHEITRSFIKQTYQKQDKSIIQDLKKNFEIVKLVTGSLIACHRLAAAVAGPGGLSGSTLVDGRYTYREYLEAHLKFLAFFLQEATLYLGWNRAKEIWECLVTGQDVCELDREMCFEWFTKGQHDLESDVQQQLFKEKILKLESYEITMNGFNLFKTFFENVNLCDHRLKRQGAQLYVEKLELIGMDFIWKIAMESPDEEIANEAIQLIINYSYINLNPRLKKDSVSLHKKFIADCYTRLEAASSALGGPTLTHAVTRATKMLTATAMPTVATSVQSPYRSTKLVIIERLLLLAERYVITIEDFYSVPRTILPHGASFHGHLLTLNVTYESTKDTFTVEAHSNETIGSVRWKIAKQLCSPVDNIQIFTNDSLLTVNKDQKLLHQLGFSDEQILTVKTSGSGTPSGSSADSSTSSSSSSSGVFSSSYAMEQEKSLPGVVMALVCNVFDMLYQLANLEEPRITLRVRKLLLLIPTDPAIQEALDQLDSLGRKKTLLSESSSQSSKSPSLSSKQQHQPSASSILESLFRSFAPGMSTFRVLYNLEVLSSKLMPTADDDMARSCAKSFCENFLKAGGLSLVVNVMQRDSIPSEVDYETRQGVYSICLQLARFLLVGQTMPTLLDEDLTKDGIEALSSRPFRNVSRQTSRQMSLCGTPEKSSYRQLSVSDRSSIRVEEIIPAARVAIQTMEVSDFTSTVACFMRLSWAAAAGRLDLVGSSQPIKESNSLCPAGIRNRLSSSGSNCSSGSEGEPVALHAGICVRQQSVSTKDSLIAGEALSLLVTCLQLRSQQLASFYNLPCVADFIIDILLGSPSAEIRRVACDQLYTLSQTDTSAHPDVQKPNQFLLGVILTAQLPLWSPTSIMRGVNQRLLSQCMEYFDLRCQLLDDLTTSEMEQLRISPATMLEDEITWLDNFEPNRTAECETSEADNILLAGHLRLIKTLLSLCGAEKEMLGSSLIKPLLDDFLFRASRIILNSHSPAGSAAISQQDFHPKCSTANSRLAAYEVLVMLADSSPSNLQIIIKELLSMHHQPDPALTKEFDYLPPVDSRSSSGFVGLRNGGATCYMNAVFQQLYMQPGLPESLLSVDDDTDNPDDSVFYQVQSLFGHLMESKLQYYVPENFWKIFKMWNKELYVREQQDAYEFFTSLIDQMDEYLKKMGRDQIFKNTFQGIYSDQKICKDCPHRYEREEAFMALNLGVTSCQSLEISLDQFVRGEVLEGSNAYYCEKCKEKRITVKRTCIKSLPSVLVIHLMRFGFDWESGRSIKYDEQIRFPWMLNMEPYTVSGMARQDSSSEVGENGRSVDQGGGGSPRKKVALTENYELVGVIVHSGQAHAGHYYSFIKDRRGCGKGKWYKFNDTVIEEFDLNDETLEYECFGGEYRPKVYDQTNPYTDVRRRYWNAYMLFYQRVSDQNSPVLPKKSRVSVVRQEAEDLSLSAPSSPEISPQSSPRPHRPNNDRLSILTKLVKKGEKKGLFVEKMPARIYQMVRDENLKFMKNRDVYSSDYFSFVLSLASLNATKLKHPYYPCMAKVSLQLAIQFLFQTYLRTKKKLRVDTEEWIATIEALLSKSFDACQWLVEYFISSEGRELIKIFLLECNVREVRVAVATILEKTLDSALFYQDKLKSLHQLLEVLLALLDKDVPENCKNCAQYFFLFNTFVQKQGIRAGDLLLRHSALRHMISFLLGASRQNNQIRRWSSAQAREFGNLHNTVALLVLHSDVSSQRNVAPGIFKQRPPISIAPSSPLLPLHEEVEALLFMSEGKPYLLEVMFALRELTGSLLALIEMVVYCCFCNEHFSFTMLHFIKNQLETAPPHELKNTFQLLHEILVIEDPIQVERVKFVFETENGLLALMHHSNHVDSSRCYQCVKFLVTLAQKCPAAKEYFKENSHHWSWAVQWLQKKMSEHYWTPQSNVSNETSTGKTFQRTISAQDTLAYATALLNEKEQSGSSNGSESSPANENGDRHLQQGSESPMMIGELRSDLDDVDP
smiles,measurement,setting,value
Cl.O=C(CCl)N1CCn2ncc(O)c2C1,log2 ratio of Biotin-Ahx-Ub-VS probe labelling,USP19,-0.754
same,log2 ratio of Biotin-Ahx-Ub-VS probe labelling,USP22,-0.609
same,log2 ratio of Biotin-Ahx-Ub-VS probe labelling,USP24,-1.05 (active)
same,log2 ratio of Biotin-Ahx-Ub-VS probe labelling,USP25,-0.877
same,log2 ratio of Biotin-Ahx-Ub-VS probe labelling,USP28,-1.17 (active)
